Rows were chosen to be rich in hits. Some 2.8% of all compounds tested hit in one or more screens of this group.
GLS inh = glutaminase GLS (human) inhibition. GLS enzymatic activity, qHTS titration. 410,000 tested, 0.21% active. O94925. Potency, µM (top dose mostly 45.5 µM), usual class: inhibitors
Target sequence (O94925 whole entry, looked up): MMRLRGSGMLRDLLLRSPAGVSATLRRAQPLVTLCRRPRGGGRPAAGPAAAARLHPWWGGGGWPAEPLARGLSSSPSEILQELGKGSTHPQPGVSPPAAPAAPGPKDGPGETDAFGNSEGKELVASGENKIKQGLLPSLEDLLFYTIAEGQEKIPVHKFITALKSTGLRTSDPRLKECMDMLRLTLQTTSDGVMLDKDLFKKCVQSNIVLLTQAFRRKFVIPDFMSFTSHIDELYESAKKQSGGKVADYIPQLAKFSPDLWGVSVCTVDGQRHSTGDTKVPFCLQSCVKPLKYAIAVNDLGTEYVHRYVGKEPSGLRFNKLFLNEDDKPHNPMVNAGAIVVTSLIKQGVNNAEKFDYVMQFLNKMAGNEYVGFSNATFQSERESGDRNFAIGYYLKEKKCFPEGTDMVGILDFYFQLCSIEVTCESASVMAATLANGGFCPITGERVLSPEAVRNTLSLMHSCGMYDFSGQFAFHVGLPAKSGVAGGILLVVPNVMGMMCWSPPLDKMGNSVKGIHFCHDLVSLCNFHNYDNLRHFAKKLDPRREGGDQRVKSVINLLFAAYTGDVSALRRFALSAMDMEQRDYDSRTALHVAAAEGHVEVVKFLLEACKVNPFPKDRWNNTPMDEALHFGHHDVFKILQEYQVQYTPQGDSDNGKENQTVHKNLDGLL
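hKGA in 45 mM KH2PO4 (pH 8.2), 0.02% Tween-20 with compound, then 1mM L-Glutamine (stock as added) plus glutamate oxidase/HRP/Amplex red coupling mix. Fluorescence read initially and after 30 min at RT; signal change reflects glutamate formation.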
KCNH2 3.1 block = inhibitors of human KCNH2 3.1 potassium channel isoform; U2OS KCNH2 3.1, thallium flux FluxOr; active compounds read low; activity change, % (tested at about 1.8 µM); 340,000 tested, 0.95% active; AID 720553;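 active = maximum activity change below -70%; inconclusive = maximum activity change from -70% to -50%; inactive = maximum activity change above -50%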;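 also: thallium influx rate constant from kinetic fluorescence after stimulation buffer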
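Measured as rate of thallium-driven FluxOr signal in transduced U2OS cells carrying the 3.1 channel, read kinetically for 2 min upon stimulation; values are rate constants scaled to DMSO control wells.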
GLP-1R inv ag = inverse agonists of human GLP-1 receptor | HEK293 GLP-1R CRE-luciferase, luminescence, 24 h; GLP-1R form is constitutively active | AID 624417 | 410,000 tested, 1.6% active | Potency, µM (titrated, usually from 38.3 µM), hits mostly inhibitors; also: nearly all actives have a fitted effect of over 55% in size
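qHTS in 1536-well format: reporter HEK293 cells expressing constitutive GLP-1R activity in DMEM + 10% Nu serum, 24 hr with compounds at 37 deg C, luminescence read after 12 min with detection reagent.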
GLP-1R agonist = GLP-1 receptor (human) agonism | HEK293 GLP-1R CRE-luciferase, luminescence, 4-6 h; cells express a hypersensitive GLP-1R form | Potency, µM (top dose mostly 45.6 µM), hits mostly activators | 380,000 tested, 0.007% active | AID 624172
hERG WT inh = inhibitors of human wildtype KCNH2 potassium channel; U2OS, BacMam KCNH2, thallium flux FluxOr; active compounds read low; activity change, % at 1.84 µM; 340,000 tested, 0.37% active;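 active = maximum activity change below -70%; inconclusive = maximum activity change between -70% and -50%; inactive = maximum activity change above -50%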
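U2OS cells were transduced with wild-type KCNH2 virus (2.03 x 10^8 / mL) for 4 h at room temperature, then cultured overnight at 37 C. Thallium flux was read with FluxOr dye. Rate constants were normalized to DMSO controls.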
GLP1R cytotox = cytotoxicity in counter-screen for GLP-1R inverse agonists; HEK293 cAMP-luciferase reporter cells, luminescence, 24 h; 410,000 tested, 0.13% active; Potency, µM (titrated, usually from 38.3 µM), usual class: inhibitors;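 also: loss of luciferase light is scored as toxicity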
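To flag toxic compounds, the library was rerun on cells for 24 hr at 37 deg C and 5% CO2. Viability-linked luminescence was captured 12 min after adding luciferase detection reagent.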
Each line names hits and unclear results; the compound was inactive in the other large screens. Unless noted, calls follow the shape of the dose curve; as a rule, active = well fitted curve in the direction sought with a large enough effect; inconclusive = small, poorly fitted or top-dose-only effect, or another doubt; inactive = no such curve, though single readings can be large; an effect the other way counts as inactive or inconclusive.

CC1(C(=O)NC2CCCCC2)Cc2ccccc2C(=O)N1Cc1ccc(Cl)cc1 (configuration not stated)	none (no result: KCNH2 3.1 block, GLP-1R agonist, hERG WT inh)
O=C(O)c1[nH]c2ccccc2c1C(c1ccccc1)c1c(C(=O)O)[nH]c2ccccc12	GLS inh 11µM
O=C(O)CCC(=O)Nc1ccc(-n2ccc(C(F)(F)F)n2)cc1	none
COc1cc(OC)nc(Oc2ccccc2C(=O)Oc2ccc(Cl)cc2)n1	GLP-1R inv ag 3.2µM
COC(=O)c1c(NC(=S)NN2CCN(C)CC2)sc2c1CCC(C)C2 (configuration not stated)	GLP-1R inv ag 10µM, GLP1R cytotox inconclusive
Cc1cc(=O)c2c(O)c3c(O)cc(=O)c4c3c3c(cc(O)c1c23)C(C)(C)C=4O	none (no result: KCNH2 3.1 block, GLP-1R inv ag, hERG WT inh, GLP1R cytotox)
CC(=O)N1CCCC(N2CCN(c3cccc(C(F)(F)F)c3)CC2)C1 (configuration not stated)	none
CCCCN(CC)C(=O)Cn1cc2c(n1)-c1c(oc(C(=O)N3CCCC3)c1C)CC2	none (no result: KCNH2 3.1 block, GLP-1R agonist, hERG WT inh)
Cc1ccc(/C(N)=N/OC(=O)c2cccs2)cc1	KCNH2 3.1 block -185, hERG WT inh -176, GLP1R cytotox inconclusive
COc1ccc(CCNC(=O)CSc2ccc3ccccc3c2)cc1OC	none
O=C1c2ccccc2[C@@H]2Cc3csc[n+]3[C@H]12	none (no result: KCNH2 3.1 block, hERG WT inh)
CCC(C(=O)NC1CCCC1)n1nc(C)n2c(cc3occc32)c1=O (configuration not stated)	none
Cc1ccccc1C(=O)c1cccn1CC(=O)NCCCN1CCCCC1	none
Cc1ccc(C(O)(c2ccccc2)c2ccccc2C(C)N(C)C)c(C)c1 (configuration not stated)	GLP-1R inv ag 10µM, GLP1R cytotox inconclusive
COc1ccc(-c2nc(Cn3c(SCc4ccccc4F)nc4ccncc43)c(C)o2)cc1	KCNH2 3.1 block -109
O=C(Nc1ccc(CN2CCOCC2)cc1)c1ccc(-c2ccc(Br)cc2)o1	KCNH2 3.1 block -103, GLP-1R inv ag inconclusive, GLP1R cytotox inconclusive
CC(=O)Nc1ccc(OCC(O)CN2CCN(c3cc(Cl)ccc3C)CC2)cc1 (configuration not stated)	GLP-1R inv ag inconclusive, GLP1R cytotox inconclusive
O=C(CCCc1ccccc1)Nc1cccc(C(=O)O)c1	GLP-1R inv ag 2µM
OC(CSc1ccccc1)CN1CCN(c2ccc(Cl)cc2)CC1 (configuration not stated)	KCNH2 3.1 block -86.4, GLP-1R inv ag inconclusive
Cc1ccc(C)c(C(=O)CSc2nnnn2C(C)C)c1	none
Cc1ccc(/C=N/Nc2cc(C)nc(N3CCOCC3)n2)cc1	none
Cc1ccc(Cl)cc1N1CCN(C(=O)c2ccc(CS(=O)c3ccccc3)o2)CC1 (configuration not stated)	GLP-1R inv ag inconclusive, GLP1R cytotox inconclusive (no result: KCNH2 3.1 block, GLP-1R agonist, hERG WT inh)
COC(=O)C1=CN(Cc2ccc(OC)cc2)C=C(C(=O)OC)C1c1cc(OC)c(OC)c(OC)c1	GLP-1R inv ag inconclusive, GLP-1R agonist 5.01µM
COc1ccc(-c2nnc(SCC(=O)NC(=O)NCc3ccccc3)o2)cc1	KCNH2 3.1 block -117.8
CC(C)Cn1cc(NC(=O)N2CCN(c3ccccc3F)CC2)c2ccccc2c1=O	none (no result: KCNH2 3.1 block, hERG WT inh)
Cc1n[nH]c(C)c1Sc1ccccc1[N+](=O)[O-]	none
CCCCOP(=O)(OCCCC)C1(NS(=O)(=O)c2ccccc2)C=CC(=O)c2ccccc21 (configuration not stated)	KCNH2 3.1 block -82, GLP1R cytotox inconclusive
COc1ccc(Br)cc1/C=C/C(=O)Nc1ccc(C)cc1	GLP-1R inv ag 4.5µM
O=C(C1=COCCO1)N1CCN(C(c2ccccc2)c2ccccc2)CC1	GLP-1R inv ag 10µM
NC(=O)C1CCCN(C(=O)c2ccc(NC(=O)c3cccs3)cc2)C1 (configuration not stated)	none
CCC1=NN(C(=O)c2ccc(Cl)cc2)C(O)(c2ccccc2)C1 (configuration not stated)	GLP-1R inv ag inconclusive
Cc1c(C(=O)Nc2cnccn2)oc2ccccc12	none
Cc1ccc(C)c(N2CCN(C(=O)c3cc4c(=O)oc5ccccc5c4s3)CC2)c1	none (no result: KCNH2 3.1 block, hERG WT inh)
CN(C)c1ccc(/C=C2\CCC/C(=C\c3ccccc3)C2=O)cc1	GLP-1R inv ag inconclusive
Cc1cccc(N2CCN(C(=O)c3ccc(CS(=O)c4cccc(Cl)c4)o3)CC2)c1C (configuration not stated)	GLP-1R inv ag 1µM, GLP1R cytotox inconclusive (no result: KCNH2 3.1 block, GLP-1R agonist, hERG WT inh)
S=C(NCc1ccc(Cl)cc1)NC1CCN(Cc2ccccc2)CC1	KCNH2 3.1 block -76, GLP-1R inv ag 3.5µM, GLP1R cytotox inconclusive
OC(CN1CC=C(/C=C/c2ccc(Br)cc2)CC1)c1ccccc1 (configuration not stated)	KCNH2 3.1 block -93
CCc1ccc(NC(=O)c2nn(-c3ccc(OC)cc3)c(=O)c3c2c2ccccc2n3C)cc1	none (no result: KCNH2 3.1 block, GLP-1R agonist, hERG WT inh)
COc1cc(/C=C2/C(=O)c3cccc([N+](=O)[O-])c3C2=O)c(Br)cc1O	GLS inh inconclusive, GLP-1R inv ag 10µM, GLP1R cytotox inconclusive
Cc1noc(C)c1COc1ccccc1C(=O)N(C)CC(=O)Nc1ccc(F)cc1	none
CN1CCN(CCNC(=O)c2ccc3nc(-c4ccc(F)cc4)c(-c4ccc(F)cc4)nc3c2)CC1	GLP-1R inv ag 5.62µM, GLP1R cytotox inconclusive
Cc1ccc(-n2ncc3c(=O)n(CC(=O)Nc4cccc(Cl)c4)cnc32)cc1C	KCNH2 3.1 block -83
Cc1ccc(NC(=O)c2ncn(CC(=O)NCc3ccc4[nH]ccc4c3)n2)cc1C	none
CS(=O)(=O)c1ccc2nc(NC3(C(F)(F)F)N=C4SCCN4C3=O)sc2c1 (configuration not stated)	hERG WT inh -85
Cc1ccc(NC(=O)NC2CCCc3ccccc32)cc1 (configuration not stated)	GLP-1R inv ag inconclusive
CCN1CCN(c2nc3sc4c(c3c(=O)n2-c2ccc(OC)cc2)CCCCC4)CC1	KCNH2 3.1 block -71, GLP-1R agonist inconclusive, GLP1R cytotox inconclusive
Cc1ccc(-n2ncc3c(Nc4cccc(Cl)c4)ncnc32)c(C)c1	GLP-1R inv ag inconclusive (no result: KCNH2 3.1 block, GLP-1R agonist, hERG WT inh)
COC(=O)c1ccc(-n2nnnc2SCC(=O)Nc2ccccc2F)cc1	none
COc1cccc(NC2c3ccccc3C(=O)N2Cc2ccccc2Cl)c1 (configuration not stated)	GLP-1R inv ag inconclusive
Cc1ccc(CN2CC(C(=O)N3CCN(S(=O)(=O)c4cc(C)ccc4C)CC3)CC2=O)cc1 (configuration not stated)	none
Cc1cc(N2CCN(c3ccc([N+](=O)[O-])c4cccnc34)CC2)c2ccccc2n1	KCNH2 3.1 block -103, hERG WT inh -108
